Data as given in PubChem BioAssay (Tox21).
Results filed as inconclusive are left out. Where a call stands in place of a potency, no number is given. Values without a mark were called inactive. Activity calls are given as the source filed them. Calls come from the whole dose curve; as a rule, active = well fitted curve in the direction sought with a large enough effect in the repeat runs; inconclusive = weak or mixed curves; inactive = no such curve, though single readings can be large; an effect the other way counts as inactive or inconclusive.

Key:
[1] = qHTS RealTime-Glo MT Cell Viability Assay in HepG2 cells - 40 hour (AID 1224870); note: nearly all actives have a fitted effect of over 50% in size; note: potency is the fitted concentration of half-maximal effect
In short: (§1)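 Real-time viability: cells seeded at 600 per well together with NanoLuc and cell-permeant prosubstrate, compounds added after 5 h incubation. Luminescence tracked at 0, 8, 16, 24, 32 and 40 h of exposure.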

[2] = A CellTox Green Cytotoxicity Assay to monitor cytotoxicity in HEK293 cells - 40 hour (AID 1224871); note: nearly all actives have a fitted effect of over 45% in size
In short: (§2)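 Nonlytic real-time cytotoxicity: HEK293 + CellTox Green reagent plated, 5 h preincubation, pintool compound addition (23 nL in DMSO), 37 C for 40 h, fluorescence measured at successive time points.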

[3] = qHTS RealTime-Glo MT Cell Viability Assay in HEK293 cells - 16 hour (AID 1224872); note: top concentration of the series differs between compounds; nearly all actives have a fitted effect of over 50% in size
In short: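 HEK293 cells seeded with NanoLuc/prosubstrate reagent, rested 5 h at 37 C, then dosed and kept at 37 C up to 40 h. Nonlytic real-time luminescence from viable cells read at 0, 8, 16, 24, 32 and 40 h.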

[4] = qHTS RealTime-Glo MT Cell Viability Assay in HepG2 cells - 8 hour (AID 1224873); note: nearly all actives have a fitted effect of over 55% in size
In short: as §1

[5] = qHTS RealTime-Glo MT Cell Viability Assay in HEK293 cells - 40 hour (AID 1224874); details: RealTime-Glo luminescence; max response: active compounds read low; note: nearly all actives have a fitted effect of over 50% in size
In short: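 Cells were seeded together with NanoLuc luciferase and a prosubstrate that viable cells reduce to a luciferase substrate. After a 5 h incubation at 37 C/5% CO2, compounds were added and luminescence was measured repeatedly during 40 h of treatment.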

[6] = A CellTox Green Cytotoxicity Assay to monitor cytotoxicity in HEK293 cells - 24 hour (AID 1224875); note: series mostly up to about 77 µM; nearly all actives have a fitted effect of over 45% in size
In short: as §2

[7] = A CellTox Green Cytotoxicity Assay to monitor cytotoxicity in HepG2 cells - 16 hour (AID 1224876); note: nearly all actives have a fitted effect of over 45% in size
In short: (§3)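 Read-out is fluorescence of a cyanine dye excluded from live cells that stains DNA of dead HepG2 cells, with signal proportional to cytotoxicity. Plates were read at 0, 8, 16, 24, 32 and 40 h after compound addition.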

[8] = qHTS RealTime-Glo MT Cell Viability Assay in HepG2 cells - 32 hour (AID 1224877); note: nearly all actives have a fitted effect of over 55% in size; note: potency is the fitted concentration of half-maximal effect
In short: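 HepG2 cells (600/well) were dispensed with RealTime-Glo reagents, incubated 5 h at 37 °C, then treated with compounds in DMSO for up to 40 h. Nonlytic NanoLuc luminescence reflecting viable cells was read at each stated time point.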

[9] = A CellTox Green Cytotoxicity Assay to monitor cytotoxicity in HepG2 cells - 24 hour (AID 1224878); note: nearly all actives have a fitted effect of over 45% in size
In short: as §3

[10] = A CellTox Green Cytotoxicity Assay to monitor cytotoxicity in HepG2 cells - 40 hour (AID 1224879); note: nearly all actives have a fitted effect of over 40% in size
In short: as §3

With `CC(C)(C)OC(=O)N1C[C@@H](F)C[C@H]1C(=O)O` the Potency [1] was “inactive”, the Potency [2] was “inactive” and the Potency [3] was “inactive”. For the same molecule, the outcome [4] was “inactive”, the max response [5] was 2.11% and the Potency [6] was “inactive”. The Potency [7] was “inactive”, the Potency [8] was “inactive” and the Potency [9] was “inactive”. The Potency [10] was “inactive”.
In the case of `CC(=O)OC(C)(C)C`, the Potency [1] is reported as “inactive”, the Potency [2] is reported as “inactive” and the Potency [3] is reported as “inactive”. The outcome [4] was “inactive”, the max response [5] was 8.31% and the Potency [6] was “inactive”. For the same molecule, the Potency [7] was “inactive”, the Potency [8] was “inactive” and the Potency [9] was “inactive”. The Potency [10] was “inactive”.
For `NC(=O)c1c(Cl)cccc1Cl`, the Potency [1] was “inactive”, the Potency [2] was “inactive” and the Potency [3] was “inactive”. The outcome [4] was “inactive”, the max response [5] was -0.288% and the Potency [6] was “inactive”. The Potency [7] was “inactive”, the Potency [8] was “inactive” and the Potency [9] was “inactive”. For the same molecule, the Potency [10] was “inactive”.
For `CO`, the Potency [1] was “inactive”, the Potency [2] was “inactive” and the Potency [3] was “inactive”. For the same molecule, the outcome [4] was “inactive”, the max response [5] was 3.26% and the Potency [6] was “inactive”. The Potency [7] was “inactive”, the Potency [8] was “inactive” and the Potency [9] was “inactive”. The Potency [10] was “inactive”.
For `O=c1[nH]c(=O)n([C@H]2O[C@H](CO)[C@@H](O)[C@@H]2O)cc1/C=C\Br`, the Potency [1] was “inactive”, the Potency [2] was “inactive” and the Potency [3] was “inactive”. For the same molecule, the outcome [4] was “inactive”, the max response [5] was 3.79% and the Potency [6] was “inactive”. The Potency [7] was “inactive”, the Potency [8] was “inactive” and the Potency [9] was “inactive”. For the same molecule, the Potency [10] was “inactive”.
In the case of `C=C(C)C(=O)NCCC[N+](C)(C)C`, the Potency [1] is reported as “inactive”, the Potency [2] is reported as “inactive” and the Potency [3] is reported as “inactive”. For the same molecule, the outcome [4] was “inactive”, the max response [5] was 0.623% and the Potency [6] was “inactive”. For the same molecule, the Potency [7] was “inactive”, the Potency [8] was “inactive” and the Potency [9] was “inactive”. The Potency [10] was “inactive”.
In the case of `COC(=O)CCCCCCCCC(=O)OC`, the Potency [1] is reported as “inactive”, the Potency [2] is reported as “inactive” and the Potency [3] is reported as “inactive”. For the same molecule, the outcome [4] was “inactive”, the max response [5] was 2.88% and the Potency [6] was “inactive”. The Potency [7] was “inactive”, the Potency [8] was “inactive” and the Potency [9] was “inactive”. The Potency [10] was “inactive”.
In the case of `COc1nc(C)nc(N)n1`, the Potency [1] is reported as “inactive”, the Potency [2] is reported as “inactive” and the Potency [3] is reported as “inactive”. For the same molecule, the outcome [4] was “inactive”, the max response [5] was -1.44% and the Potency [6] was “inactive”. The Potency [7] was “inactive”, the Potency [8] was “inactive” and the Potency [9] was “inactive”. For the same molecule, the Potency [10] was “inactive”.
For `CC(C=O)Cc1ccc(C(C)C)cc1` (stereo not given), the Potency [1] was “inactive”, the Potency [2] was “inactive” and the Potency [3] was “inactive”. For the same molecule, the outcome [4] was “inactive”, the max response [5] was 18.5% and the Potency [6] was “inactive”. The Potency [7] was “inactive”, the Potency [8] was “inactive” and the Potency [9] was “inactive”. For the same molecule, the Potency [10] was “inactive”.
With `Nc1cc(N)cc(C(=O)O)c1` the Potency [1] was “inactive”, the Potency [2] was “inactive” and the Potency [3] was “inactive”. For the same molecule, the outcome [4] was “inactive”, the max response [5] was 8.18% and the Potency [6] was “inactive”. The Potency [7] was “inactive”, the Potency [8] was “inactive” and the Potency [9] was “inactive”. For the same molecule, the Potency [10] was “inactive”.
With `CCCCCCCCCCCCI` the Potency [1] was 22 µM (active), the Potency [2] was “inactive” and the Potency [3] was “inactive”. For the same molecule, the outcome [4] was “inactive”, the max response [5] was -9.8% and the Potency [6] was “inactive”. For the same molecule, the Potency [7] was “inactive”, the Potency [8] was 24.7 µM (active) and the Potency [9] was “inactive”. The Potency [10] was “inactive”.
For `O=S(=O)(O)c1ccccc1O`, the Potency [1] was “inactive”, the Potency [2] was “inactive” and the Potency [3] was “inactive”. For the same molecule, the outcome [4] was “inactive”, the max response [5] was 8.61% and the Potency [6] was “inactive”. For the same molecule, the Potency [7] was “inactive”, the Potency [8] was “inactive” and the Potency [9] was “inactive”. For the same molecule, the Potency [10] was “inactive”.
In the case of `C(=C(c1ccccc1)c1ccccc1)c1ccccc1`, the Potency [1] is reported as “inactive”, the Potency [2] is reported as “inactive” and the Potency [3] is reported as “inactive”. For the same molecule, the outcome [4] was “inactive”, the max response [5] was 7.28% and the Potency [6] was “inactive”. The Potency [7] was “inactive”, the Potency [8] was “inactive” and the Potency [9] was “inactive”. For the same molecule, the Potency [10] was “inactive”.
For `N#CCc1ccccc1[N+](=O)[O-]`, the Potency [1] was “inactive”, the Potency [2] was “inactive” and the Potency [3] was “inactive”. For the same molecule, the outcome [4] was “inactive”, the max response [5] was 9.34% and the Potency [6] was “inactive”. For the same molecule, the Potency [7] was “inactive”, the Potency [8] was “inactive” and the Potency [9] was “inactive”. The Potency [10] was “inactive”.
In the case of `CCCCCOC(=O)Nc1nc(=O)n([C@@H]2O[C@H](C)[C@@H](O)[C@H]2O)cc1F`, the Potency [1] is reported as “inactive”, the Potency [2] is reported as “inactive” and the Potency [3] is reported as “inactive”. For the same molecule, the outcome [4] was “inactive”, the max response [5] was 7% and the Potency [6] was “inactive”. For the same molecule, the Potency [7] was “inactive”, the Potency [8] was “inactive” and the Potency [9] was “inactive”. The Potency [10] was “inactive”.
In the case of `CC(C)COC(=O)c1ccccc1O`, the Potency [1] is reported as “inactive”, the Potency [2] is reported as “inactive” and the Potency [3] is reported as “inactive”. The outcome [4] was “inactive”, the max response [5] was 7.83% and the Potency [6] was “inactive”. The Potency [7] was “inactive”, the Potency [8] was “inactive” and the Potency [9] was “inactive”. For the same molecule, the Potency [10] was “inactive”.
For `C1=C\CC/C=C\CC/C=C\CC/1`, the Potency [1] was “inactive”, the Potency [2] was “inactive” and the Potency [3] was “inactive”. The outcome [4] was “inactive”, the max response [5] was 24.2% and the Potency [6] was “inactive”. The Potency [7] was “inactive”, the Potency [8] was “inactive” and the Potency [9] was “inactive”. For the same molecule, the Potency [10] was “inactive”.
With `CN(C)C(=O)Nc1ccccc1` the Potency [1] was “inactive”, the Potency [2] was “inactive” and the Potency [3] was “inactive”. For the same molecule, the outcome [4] was “inactive”, the max response [5] was 1.06% and the Potency [6] was “inactive”. For the same molecule, the Potency [7] was “inactive”, the Potency [8] was “inactive” and the Potency [9] was “inactive”. The Potency [10] was “inactive”.
For `CCCCCCCCCCCl`, the Potency [1] was “inactive”, the Potency [2] was “inactive” and the Potency [3] was “inactive”. The outcome [4] was “inactive”, the max response [5] was 6.94% and the Potency [6] was “inactive”. For the same molecule, the Potency [7] was “inactive”, the Potency [8] was “inactive” and the Potency [9] was “inactive”. The Potency [10] was “inactive”.
For `CO[Si](OC)(OC)OC`, the Potency [1] was “inactive”, the Potency [2] was “inactive” and the Potency [3] was “inactive”. For the same molecule, the outcome [4] was “inactive”, the max response [5] was 16.8% and the Potency [6] was “inactive”. The Potency [7] was “inactive”, the Potency [8] was “inactive” and the Potency [9] was “inactive”. The Potency [10] was “inactive”.
With `O=C(O)c1cccc(C(=O)O)n1` the Potency [1] was “inactive”, the Potency [2] was “inactive” and the Potency [3] was “inactive”. For the same molecule, the outcome [4] was “inactive”, the max response [5] was -0.906% and the Potency [6] was “inactive”. The Potency [7] was “inactive”, the Potency [8] was “inactive” and the Potency [9] was “inactive”. The Potency [10] was “inactive”.
